The nature of test [1]: NCI Yeast Anticancer Drug Screen. Data for the rad50 strain (AID 155).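 Further: 0% = growth of vehicle-only cultures of the same strain.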 Conditions: S. cerevisiae rad50 strain growth inhibition, hits give high values. In a few lines:
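Yeast carrying a defined DNA repair defect were exposed to test compounds, and growth was compared with vehicle-treated controls to give percent inhibition.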

Test [2] in a line: NCI Yeast Anticancer Drug Screen. Data for the mec2-1 strain (AID 157). Conditions: S. cerevisiae mec2-1 strain, hits give high values. In a few lines: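 Yeast mec2-1 mutant treated with compound. Readout: growth inhibition vs vehicle controls.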
A short description of test [3]: NCI Yeast Anticancer Drug Screen. Data for the sgs1 mgt1 strain (AID 161).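 Further: 0% = growth of cultures given vehicle only.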 Conditions: S. cerevisiae sgs1 mgt1 strain, hits give high values. In a few lines:
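Test agents were incubated with a DNA-repair-mutant yeast strain. Growth was then read and compared against vehicle-treated controls.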

Test [4] is described as follows: NCI Yeast Anticancer Drug Screen. Data for the cln2 rad14 strain (AID 165).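 Further: 0% = growth equal to vehicle treated cultures.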 Conditions: S. cerevisiae cln2 rad14 strain, hits give high values. The essentials:
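cln2 rad14 yeast strain; compound exposure; growth inhibition read vs vehicle controls.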

Test [5] in a line: NCI Yeast Anticancer Drug Screen. Data for the bub3 strain (AID 167). The following applies: S. cerevisiae bub3 mutant strain, hits give high values. In a few lines:
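Compounds were applied to a genetically altered yeast strain carrying a cell-cycle control defect. Growth inhibition was scored against vehicle-treated controls.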

Test [6] can be described thus: NCI Yeast Anticancer Drug Screen. Data for the mlh1 rad18 strain (AID 175). The following applies: S. cerevisiae mlh1 rad18 strain growth inhibition, hits give high values. The essentials:
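Yeast w/ defined DNA-repair lesions; compound exposure; growth vs vehicle controls → % inhibition.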

The mark [7] stands for this setting: at 5.0 µM (retest, dose inferred, filed as 0.5).
Setting [8] is: at 50.0 µM (retest, dose inferred, filed as 5.0).

About 79,000 compounds went through this panel and 15% of them were active in at least one assay; those are over-represented in the sample as a whole. A number with no mark means an inactive call. Calls of active or inactive are those of the source. No stated cut-off is given here; in the data, active means growth inhibition above about 70%; inactive means the rest.

This passage reports growth inhibition results from PubChem BioAssay (NCI).

As to `O=S(=O)(Nc1nccs1)c1ccc(N=Cc2cn(Cc3ccccc3)c3ccccc23)cc1`, the growth inhibition in test [1] (setting [7]) is 3%; in test [1] (setting [8]), 53%; in test [1] (at 50.0 µM) it was 82.3% (active); in test [2] (setting [7]), -3%; in test [2] (setting [8]), 7%; in test [2] (at 50.0 µM) it was 36.4%. Further, the growth inhibition is 3% in test [3] (setting [7]); 57% in test [3] (setting [8]); 85.9% (active) in test [3] (at 50.0 µM); 9% in test [4] (setting [7]); 11% in test [4] (setting [8]); 27.4% in test [4] (at 50.0 µM). Besides, the growth inhibition in test [5] (setting [7]) is 1%; in test [5] (setting [8]), 8%; in test [5] (at 50.0 µM) it was 9.5%; in test [6] (setting [7]), 5%; in test [6] (setting [8]), 38%; in test [6] (at 50.0 µM), 52.4%.

Regarding `CC(=O)Nc1ccc(C(C)(C)c2ccc(C)cc2)cc1`, the growth inhibition is 0% in test [1] (setting [7]); 95% (active) in test [1] (setting [8]); -4.5% in test [1] (at 50.0 µM); 0% in test [2] (setting [7]); 98% (active) in test [2] (setting [8]); -12.2% in test [2] (at 50.0 µM). The growth inhibition was -1% in test [3] (setting [7]); 96% (active) in test [3] (setting [8]); 24.1% in test [3] (at 50.0 µM); 2% in test [4] (setting [7]); 96% (active) in test [4] (setting [8]); 3.75% in test [4] (at 50.0 µM). Moreover, the growth inhibition in test [5] (setting [7]) was 4%; in test [5] (setting [8]), 97% (active); in test [5] (at 50.0 µM) it was 57.5%; in test [6] (setting [7]), -1%; in test [6] (setting [8]), 96% (active); in test [6] (at 50.0 µM) it was -2.15%.

As for `c1ccc2c(c1)OCC(CNCCNCC1COc3ccccc3O1)O2` (stereo not given), the growth inhibition in test [1] (setting [7]) was 51%; in test [1] (setting [8]) it was 69%; in test [1] (at 50.0 µM) it was 72% (active); in test [2] (setting [7]), 69%; in test [2] (setting [8]), 79% (active); in test [2] (at 50.0 µM) it was 57.9%. Moreover, the growth inhibition was 70% (active) in test [3] (setting [7]); 86% (active) in test [3] (setting [8]); 87.5% (active) in test [3] (at 50.0 µM); 45% in test [4] (setting [7]); 63% in test [4] (setting [8]); 87% (active) in test [4] (at 50.0 µM). Besides, the growth inhibition in test [5] (setting [7]) is 43%; in test [5] (setting [8]), 55%; in test [5] (at 50.0 µM), 58.3%; in test [6] (setting [7]), 75% (active); in test [6] (setting [8]) it was 74% (active); in test [6] (at 50.0 µM) it was 67.2%.

Regarding `Cc1occc1C(=S)Nc1ccc(Cl)c(COC(C)(C)C)c1`, the growth inhibition was 26% in test [1] (setting [7]); 74% (active) in test [1] (setting [8]); 78.9% (active) in test [1] (at 50.0 µM); 6% in test [2] (setting [7]); 74% (active) in test [2] (setting [8]); 84.3% (active) in test [2] (at 50.0 µM). Besides, the growth inhibition was 17% in test [3] (setting [7]); 84% (active) in test [3] (setting [8]); 85.7% (active) in test [3] (at 50.0 µM); 22% in test [4] (setting [7]); 86% (active) in test [4] (setting [8]); 84.8% (active) in test [4] (at 50.0 µM). Also, the growth inhibition in test [5] (setting [7]) is 26%; in test [5] (setting [8]) it was 90% (active); in test [5] (at 50.0 µM) it was 86.2% (active); in test [6] (setting [7]), 19%; in test [6] (setting [8]), 85% (active); in test [6] (at 50.0 µM), 78.5% (active).

`Nc1ccccc1-c1nc2c(ccc3ccccc32)[nH]1`: the growth inhibition is -1% in test [1] (setting [7]); 10% in test [1] (setting [8]); 79.7% (active) in test [1] (at 50.0 µM); -17% in test [2] (setting [7]); -10% in test [2] (setting [8]); 4.6% in test [2] (at 50.0 µM). Moreover, the growth inhibition in test [3] (setting [7]) is -16%; in test [3] (setting [8]) it was -5%; in test [3] (at 50.0 µM) it was 88.8% (active); in test [4] (setting [7]), 8%; in test [4] (setting [8]) it was -10%; in test [4] (at 50.0 µM), 24.6%. Also, the growth inhibition in test [5] (setting [7]) was -3%; in test [5] (setting [8]) it was 2%; in test [5] (at 50.0 µM), 62.3%; in test [6] (setting [7]), 0%; in test [6] (setting [8]), -18%; in test [6] (at 50.0 µM) it was 80.5% (active).

Consider `CCNC(=S)N/N=C(/C)c1cccc(/C(C)=N\NC(=S)NCC)n1`, for which the growth inhibition in test [1] (setting [7]) is 1%; in test [1] (setting [8]), 12%; in test [1] (at 50.0 µM), 57.5%; in test [2] (setting [7]) it was 10%; in test [2] (setting [8]) it was 10%; in test [2] (at 50.0 µM), 38.4%. Moreover, the growth inhibition in test [3] (setting [7]) is 13%; in test [3] (setting [8]), 24%; in test [3] (at 50.0 µM) it was 63.7%; in test [4] (setting [7]) it was 8%; in test [4] (setting [8]), 6%; in test [4] (at 50.0 µM), 19.1%. Also, the growth inhibition in test [5] (setting [7]) was 18%; in test [5] (setting [8]), 38%; in test [5] (at 50.0 µM), 54.2%; in test [6] (setting [7]), 12%; in test [6] (setting [8]) it was 22%; in test [6] (at 50.0 µM), 37.7%.

On to `O=C(CC(=O)c1ccccc1)CC(=O)c1ccccc1Br`, for which the growth inhibition is 1% in test [1] (setting [7]); 94% (active) in test [1] (setting [8]); 71.1% (active) in test [1] (at 50.0 µM); -1% in test [2] (setting [7]); 93% (active) in test [2] (setting [8]); 93.5% (active) in test [2] (at 50.0 µM). The growth inhibition is -17% in test [3] (setting [7]); 93% (active) in test [3] (setting [8]); 6.6% in test [3] (at 50.0 µM); -3% in test [4] (setting [7]); 75% (active) in test [4] (setting [8]); 85.5% (active) in test [4] (at 50.0 µM). In addition, the growth inhibition in test [5] (setting [7]) is -1%; in test [5] (setting [8]), 96% (active); in test [5] (at 50.0 µM) it was 68.7%; in test [6] (setting [7]), 1%; in test [6] (setting [8]), 96% (active); in test [6] (at 50.0 µM) it was 96.5% (active).

Consider `CCCCC/C(=C/C=C/c1ccc(Cl)cc1)CN(C)C`, for which the growth inhibition in test [1] (setting [7]) is 11%; in test [1] (setting [8]), 97% (active); in test [1] (at 50.0 µM), 99.5% (active); in test [2] (setting [7]) it was 8%; in test [2] (setting [8]), 98% (active); in test [2] (at 50.0 µM), 99.8% (active). In addition, the growth inhibition was 49% in test [3] (setting [7]); 98% (active) in test [3] (setting [8]); 99.7% (active) in test [3] (at 50.0 µM); 13% in test [4] (setting [7]); 97% (active) in test [4] (setting [8]); 99.5% (active) in test [4] (at 50.0 µM). Also, the growth inhibition was 6% in test [5] (setting [7]); 98% (active) in test [5] (setting [8]); 99.8% (active) in test [5] (at 50.0 µM); 7% in test [6] (setting [7]); 97% (active) in test [6] (setting [8]); 99.7% (active) in test [6] (at 50.0 µM).

In the case of `CC(=O)Nc1cc(F)c2c(c1)Cc1ccccc1-2`, the growth inhibition in test [1] (setting [7]) was 5%; in test [1] (setting [8]), 77% (active); in test [1] (at 50.0 µM), -1.75%; in test [2] (setting [7]) it was -2%; in test [2] (setting [8]), 59%; in test [2] (at 50.0 µM), 19.5%. Further, the growth inhibition in test [3] (setting [7]) is -1%; in test [3] (setting [8]), 84% (active); in test [3] (at 50.0 µM), -16.8%; in test [4] (setting [7]), 0%; in test [4] (setting [8]), 77% (active); in test [4] (at 50.0 µM) it was 89.4% (active). In addition, the growth inhibition in test [5] (setting [7]) was 2%; in test [5] (setting [8]), 83% (active); in test [5] (at 50.0 µM) it was 90.5% (active); in test [6] (setting [7]) it was 4%; in test [6] (setting [8]) it was 78% (active); in test [6] (at 50.0 µM), -14.2%.

For the compound `Cc1cc(C)nc(NS(=O)(=O)c2ccc(Nc3nc(-c4cccc([N+](=O)[O-])c4)cs3)cc2)n1`, the growth inhibition in test [1] (setting [7]) was 14%; in test [1] (setting [8]) it was 99% (active); in test [1] (at 50.0 µM) it was 23.1%; in test [2] (setting [7]) it was -1%; in test [2] (setting [8]), 99% (active); in test [2] (at 50.0 µM) it was 30.5%. The growth inhibition was 7% in test [3] (setting [7]); 99% (active) in test [3] (setting [8]); 47.6% in test [3] (at 50.0 µM); -26% in test [4] (setting [7]); 98% (active) in test [4] (setting [8]); 51.9% in test [4] (at 50.0 µM). Further, the growth inhibition in test [5] (setting [7]) was 34%; in test [5] (setting [8]), 99% (active); in test [5] (at 50.0 µM), 75.2% (active); in test [6] (setting [7]) it was 5%; in test [6] (setting [8]), 99% (active); in test [6] (at 50.0 µM), 53%.
